High-throughput results as filed in PubChem.
The list is not random: actives were taken first. Their share in the collection is about 1.8%.
Tb PFK inh: inhibitors of T. brucei phosphofructokinase. O15648. T. brucei PFK, ADP-Glo luminescence. Potency, µM (highest dose often 57.5 µM), without a hit: at the highest dose activity, negative = inhibition, actives largely listed as inhibitors. 330,000 tested, 0.17% active. AID 485367;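 also: 0% = uninhibited 1x PFK enzyme wells and -100% = no-enzyme wells; nearly all actives have a fitted effect of over 60% in size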
Target sequence (O15648 whole entry, looked up): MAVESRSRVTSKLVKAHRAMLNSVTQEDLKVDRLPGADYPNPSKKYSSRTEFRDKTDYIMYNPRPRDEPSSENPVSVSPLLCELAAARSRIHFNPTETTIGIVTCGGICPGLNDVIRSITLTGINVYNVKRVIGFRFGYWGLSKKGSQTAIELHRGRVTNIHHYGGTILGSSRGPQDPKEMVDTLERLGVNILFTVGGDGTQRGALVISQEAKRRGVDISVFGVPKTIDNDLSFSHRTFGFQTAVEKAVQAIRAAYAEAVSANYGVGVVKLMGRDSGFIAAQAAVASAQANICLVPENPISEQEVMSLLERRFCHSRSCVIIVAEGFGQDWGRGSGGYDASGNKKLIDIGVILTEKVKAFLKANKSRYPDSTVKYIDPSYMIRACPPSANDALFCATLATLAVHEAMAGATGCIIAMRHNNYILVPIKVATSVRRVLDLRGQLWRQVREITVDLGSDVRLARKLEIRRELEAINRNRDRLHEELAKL
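In TEA buffer at pH 8.0 with 5 mM MgCl2, enzyme (1.25 nM) converted F6P (0.5 mM) and ATP (0.1 mM) for 45 min at room temperature. ADP product was read by luciferase luminescence.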
GLP-1R agonist: agonists of human GLP-1 receptor. P43220. HEK293 GLP-1R CRE-luciferase, luminescence, 4-6 h; cells express a hypersensitive GLP-1R form. Potency, µM (top dose mostly 45.6 µM), for inactives: top-dose activation, usual class: activators. 380,000 tested, 0.007% active. AID 624172; also: % of control where 0% means no effect
GLP-1R inv ag: acts as inverse agonist at human GLP-1 receptor. HEK293 GLP-1R CRE-luciferase, luminescence, 24 h; GLP-1R form is constitutively active. Potency, µM (series often up to 38.3 µM), for inactives: at the highest dose activity change, negative = inhibition, hits mostly inhibitors. 410,000 tested, 1.6% active. AID 624417; also: % is scaled to controls: 0 for no effect and ±100 for the full control effect; nearly all actives have a fitted effect of over 55% in size
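Using stably transfected HEK293 (constitutively active GLP-1R, cAMP-luciferase reporter), compounds were incubated 24 hr and luciferase measured by luminescence.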
Pin1 inhibitor: human Pin1 inhibition; Q13526; Pin1 FP peptide displacement, HiFluor488, 10 min; Potency, µM (highest dose often 115 µM), without a hit: top-dose activity, negative = inhibition, hits mostly inhibitors; 390,000 tested, 0.009% active; active = well fitted inhibition curve with a large enough effect in the polarisation, with a control signal flat, not every such curve was filed as active; inconclusive = small, poorly fitted or top-dose-only effect, or effect the other way, or a change in a side signal; inactive = no such curve, though single readings can be large or run the other way; the % refers to the polarisation; also: % is scaled to controls: 0 for no effect and ±100 for the full control effect
Target sequence (Q13526 whole entry, looked up): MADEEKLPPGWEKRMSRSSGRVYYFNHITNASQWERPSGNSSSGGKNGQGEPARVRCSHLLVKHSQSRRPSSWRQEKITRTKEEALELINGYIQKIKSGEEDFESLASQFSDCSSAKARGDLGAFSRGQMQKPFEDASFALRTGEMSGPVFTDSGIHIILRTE
Tb PGK inh: inhibitors of T. brucei phosphoglycerate kinase. P07378. PGK/GAPDH coupled, Kinase-Glo luminescence, 60 min. Potency, µM (top dose mostly 57.5 µM), for the others: at the top dose activity change, negative = inhibition, hits mostly inhibitors. 380,000 tested, 0.043% active. AID 602233; also: % is scaled to controls: 0 for no effect and ±100 for the full control effect; nearly all actives have a fitted effect of over 60% in size
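Luminescent ATP detection (Kinase-Glo Plus) follows a 60-minute room-temperature incubation, with wells lacking PGK as controls. Buffer: 100 mM TEA (pH 7.6), 5 mM MgCl2, 0.01% Tween-20. Coupling enzyme GAPDH (100 nM final) supplies unstable 1,3-BPG in-well.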
HEK293 tox: cytotoxicity in counter-screen for GLP-1R inverse agonists. HEK293 cAMP-luciferase reporter cells, luminescence, 24 h. Potency, µM (top dose mostly 38.3 µM), inactives show top-dose activity change, negative = inhibition, hits mostly inhibitors. 410,000 tested, 0.13% active;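 also: loss of luciferase light is scored as toxicity; % is scaled to controls: 0 for no effect and ±100 for the full control effect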
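Luminescence readout: signal drop marks cytotoxicity. Plated cells grew 12 h at 37 °C, 5% CO2, received 23 nL compound for 24 h, then got luciferase reagent, read after 12 min at RT.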
* hit, by the source's call; i = inactive; ? = inconclusive; . = no result shown; [ ] = dose if it differs, or a comment. Unless noted, calls follow the shape of the dose curve; as a rule, active = well fitted curve in the direction sought with a large enough effect; inconclusive = small, poorly fitted or top-dose-only effect, or another doubt; inactive = no such curve, though single readings can be large; an effect the other way counts as inactive or inconclusive. Potency is read from the fitted curve at half-maximal effect.

SMILES	Tb PFK inh	GLP-1R agonist	GLP-1R inv ag	Pin1 inhibitor	Tb PGK inh	HEK293 tox
Cc1cccc(NC(=O)CN(C)C(=O)c2ccc(N3CCCCCC3)c([N+](=O)[O-])c2)c1C	-3.7%	13.5%	11.2µM*	1.8%	-12.3%	-22.8%
Cc1ccc(-n2ncc3c(NC4CCCCCC4)ncnc32)cc1	.	.	4.47µM*	-18.1%	11.5%	-13.0%
C=CCc1cccc(/C=N/NC(=O)CNc2ccccc2)c1O	.	-11.3%	3.55µM*	?	3.4%	?
CC1CN(C(=O)c2ccccc2Nc2ccc(SC(F)F)cc2)CC(C)O1 (stereo not given)	-2.7%	4.6%	3.1%	-0.8%	-1.0%	10.8%
Cc1ccc(NC(=S)Nc2cc(-c3ccccc3)[nH]n2)cc1Cl	6.9%	7.8%	-26.1%	-5.0%	-9.9%	?
O=[N+]([O-])c1cc(C(F)(F)F)ccc1Sc1ccc2ccccc2n1	-6.0%	0.6%	10µM*	1.7%	.	2.5%
Cc1ccccc1Cn1c(=O)c2c(nc3n2CCCN3Cc2ccccc2)n(C)c1=O	.	5.9%	3.16µM*	4.5%	-0.6%	14.5%
COc1ccc(Nc2nc(C#N)nc(NC3CCCC3)n2)cc1	.	.	.	8.0%	.	.
O=C1NC(=S)S/C1=C\C=C\c1ccc([N+](=O)[O-])o1	-12.9%	-1.0%	?	0.2%	28.2µM*	?
O=C(NC(NC(=S)Nc1ccccc1)C(Cl)(Cl)Cl)c1cccc(Cl)c1 (stereo not given)	-1.7%	-15.2%	7.94µM*	15.9%	-6.7%[11.5 µM]	?
CC(C)CC(=O)Nc1cccc(-c2csc(-c3ccccc3)n2)c1	-0.5%	1.9%	10µM*	9.3%	3.4%	-7.4%
CCOc1ccc(-c2nc(Cn3ccn4nc(-c5ccc(OCC)c(Cl)c5)cc4c3=O)c(C)o2)cc1	.	-1.3%	5.5%	6.2%	-2.4%	3.7%
O=C1CCCCC1C(O)(C(=O)c1ccccc1)c1ccccc1 (stereo not given)	.	0.7%	10µM*	.	-0.7%	1.2%
COc1ccc(-c2noc(CCC(=O)NC3CCN(Cc4ccccc4)CC3)n2)cc1	-1.8%	0.7%	?	0.9%	-3.7%	-11.7%
O=C(CCl)N1N=C(c2ccco2)CC1c1ccco1 (stereo not given)	?	0.6%	2.24µM*	.	-19.7%	?
Brc1ccc(-c2csc(N3CCNCC3)n2)cc1	.	.	.	2.0%	.	.
Cc1ccc(NS(=O)(=O)c2cc3c(cc2-c2cn[nH]c2)NC(=O)CO3)cc1C	.	.	.	-8.6%	.	.
Cc1ccc(N(C)C(CNS(=O)(=O)c2ccccc2)c2ccccc2)cc1 (stereo not given)	.	.	10µM*	2.5%	.	2.5%
CCOc1cc2[nH]c(=O)n(CCCCC(=O)N3CCN(c4ccccc4OC)CC3)c(=O)c2cc1OCC	.	.	-9.8%	-6.0%	4.4%	-2.1%
Cc1ccc(C)c(N2CCN(C(=O)CN3C(=O)COc4ccc(S(=O)(=O)N5CCOCC5)cc43)CC2)c1	.	0.3%	3.9%	-1.2%	-2.5%	0.5%
Cc1ccc2c(c1)c1c(n2CC(O)CN2CCC(C)CC2)CCCC1 (stereo not given)	0.2%	-2.5%	5.62µM*	-2.6%	i	?
COC(=O)c1cc(NC(=O)CCc2c(C)nc3c(c(C)nn3C(C)(C)C)c2C)cc(C(=O)OC)c1	.	-1.0%	-12.8%	3.8%	-4.2%	-14.6%
COc1ccc(OC)c(CNC(=O)C2CCN(c3nc4ccccc4nc3C(F)(F)F)CC2)c1	.	.	17.5%	-8.7%	i	0.8%
Cc1cc(C(=O)NNc2cc(Cl)ccc2Cl)no1	-12.0%	-6.1%	?	4.6%	-3.6%	4.0%
CN(C)c1cccc(F)c1C(=O)NC(=O)Nc1ccc(Cl)cc1	.	-1.0%	8.91µM*	-1.0%	5.4%	?
SMILES	Tb PFK inh	GLP-1R agonist	GLP-1R inv ag	Pin1 inhibitor	Tb PGK inh	HEK293 tox
CCOC(=O)c1c(/N=C/N(C)C)sc(/C=N/Nc2ccccc2)c1-c1ccccc1	1.9%	8.5%	?	49.3%	-0.4%	-5.9%
CCCOc1ccc(/C=N/Nc2cccc([N+](=O)[O-])c2)c(O)c1	-1.6%	2.6%	4.47µM*	-1.2%	6.6%	?
O=C(NC(=S)Nc1ccc(Cl)cc1)c1ccccc1	5.4%	20.2%	14.4%	-3.9%	0.7%	-1.5%
CN(C)CCCNC(=S)N1CCC(C(=O)c2ccc(Cl)cc2)CC1	.	3.7%	2µM*	.	-0.5%	7.2%
COc1ccccc1NC(=O)C(C)Sc1nnc2ccc3ccccc3n12 (stereo not given)	.	.	3.0%	2.8%	2.5%	6.0%
Fc1cccc(NC(=S)NCc2ccccn2)c1	-1.3%	2.6%	?	6.8%	0.9%	10µM*
Clc1ccc(-c2noc(CN3CCOCC3)n2)cc1	-2.9%	1.8%	16.3%	-4.9%	i	-4.6%
Cc1ccccc1NC(=S)NC(=O)C1CCCCC1	-0.7%	1.4%	8.91µM*	0.1%	-4.6%	?
O=C(Cc1cccc2ccccc12)NCC(=O)N1CCN(Cc2cccc(C(F)(F)F)c2)CC1	-9.4%	1.9%	10µM*	-7.6%	i	-3.1%
Cc1cc2ncn(-c3ncnc4sc(C)c(C)c34)c2cc1C	-0.9%	5.4%	7.08µM*	-1.4%	-4.8%	-1.6%
COc1ccc(CNC(=O)C(c2ccc(C)o2)N(Cc2cccs2)C(=O)Cc2cccs2)cc1 (stereo not given)	-1.1%	-6.2%	8.91µM*	61.1%	-8.9%	?
O=C(Nc1cccc(-c2nc3ccccc3[nH]2)c1)c1c(F)cccc1F	.	.	-25.4%	0.2%	-12.6%	-29.1%
Cc1ccc(OCCCCN2CCC(C)CC2)c(Br)c1	-7.3%	9.4%	0.0%	-19.2%	i	?
COc1ccc(CN(Cc2ccccc2)C(=O)c2ccc(OC)cc2O)cc1	.	.	.	-2.1%	.	.
COc1cc(NS(=O)(=O)c2ccc(OC)c(C)c2C)c(OC)cc1Cl	-3.6%	2.3%	3.98µM*	0.5%	1.8%	-22.0%
C[C@H]1C(=O)N(C)CCN1C(=O)c1ccc(OC2CCN(CCc3ccccc3)CC2)cc1	.	-4.6%	3.0%	.	4.4%	0.7%
COC(=O)c1ccccc1NC(=O)N1c2ccccc2Sc2ccccc21	-1.4%	26.1%	10µM*	13.2%	-4.7%	27.7%
